± gives the standard deviation.
What was measured:
Assay in all cases: peptide microarray binding signal (635 nm), min-max normalized on array (fraction of array maximum); higher = stronger binding
Settings in all cases: peptide region: H2B 17-29
[1] = target: T1, HaloTag-ATRX ADD domain (163-292)
T1 chain: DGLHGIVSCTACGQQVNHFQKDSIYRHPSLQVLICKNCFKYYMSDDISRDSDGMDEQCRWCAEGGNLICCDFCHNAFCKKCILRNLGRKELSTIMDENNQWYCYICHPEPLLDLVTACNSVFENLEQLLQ
Method: (§1)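 Histone 13-mer peptides were synthesized as cellulose conjugates with a C-terminal 20-atom PEG linker and printed in triplicate on nitrocellulose. The sequence given is the unmodified backbone; PTMs (Kme1/2/3, Kac, Sph/Tph, Rme/Rme2a/Rme2s, Rcit) are listed in the label and the 'peptide modifications' condition. Slides were probed at 4 °C for 1 h with biotin-labelled (HQ)5-HaloTag reader fusions (ATRX-ADD, ING2-PHD) then streptavidin-Alexa647, or with rabbit histone antibodies then anti-rabbit Alexa647. The mean 635 nm signal of the triplicate spots was scaled 0-1 between the lowest and highest values on each array.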

[2] = target: HaloTag-ING2 PHD (mouse Ing2 200-280)
Method: as §1

[3] = target: anti-H3K4me3 antibody ab8580
Method: as §1

[4] = target: anti-H3K9me3 antibody ab8898
Method: as §1

[5] = peptide modifications: H2BK20ac H2BK27ac, binder concentration: 1:2,000 dilution
[6] = peptide modifications: H2BK20ac H2BK27ac, binder concentration: 1:10,000 dilution
[7] = peptide modifications: H2BK23ac H2BK24ac H2BK27ac H2BK28ac, binder concentration: 1:2,000 dilution
[8] = peptide modifications: H2BK23ac H2BK24ac H2BK27ac H2BK28ac, binder concentration: 1:10,000 dilution
[9] = peptide modifications: H2BK20ac H2BK23ac H2BK24ac, binder concentration: 1:2,000 dilution
[10] = peptide modifications: H2BK20ac H2BK23ac H2BK24ac, binder concentration: 1:10,000 dilution
[11] = peptide modifications: H2BK20ac H2BK23ac H2BK24ac H2BK27ac H2BK28ac, binder concentration: 1:2,000 dilution
[12] = peptide modifications: H2BK20ac H2BK23ac H2BK24ac H2BK27ac H2BK28ac, binder concentration: 1:10,000 dilution
[13] = peptide modifications: H2BK23ac H2BK24ac H2BK27ac, binder concentration: 1:2,000 dilution
[14] = peptide modifications: H2BK23ac H2BK24ac H2BK27ac, binder concentration: 1:10,000 dilution

AVTKAQKKDGKKR [H2B 17-29 A V T Kac A Q K K D G Kac K R]
peptide microarray binding signal ([1]; peptide modifications: H2BK20ac H2BK27ac, binder concentration: 50 nM): 0.00332 ± 9.9e-05 | peptide microarray binding signal ([1]; peptide modifications: H2BK20ac H2BK27ac, binder concentration: 500 nM): 0.00976 ± 0.00025 | peptide microarray binding signal ([2]; peptide modifications: H2BK20ac H2BK27ac, binder concentration: 10 nM): 0.00573 ± 0.0013 | peptide microarray binding signal ([2]; peptide modifications: H2BK20ac H2BK27ac, binder concentration: 100 nM): 0.00397 ± 0.00018 | peptide microarray binding signal [3, 5]: 0.00349 ± 0.00028 | peptide microarray binding signal [3, 6]: 0.000856 ± 8.9e-06 | peptide microarray binding signal [4, 5]: 0.000755 ± 1.7e-05 | peptide microarray binding signal [4, 6]: 0.000461 ± 8.7e-06

AVTKAQKKDGKKR [H2B 17-29 A V T K A Q Kac Kac D G Kac Kac R]
peptide microarray binding signal ([1]; peptide modifications: H2BK23ac H2BK24ac H2BK27ac H2BK28ac, binder concentration: 50 nM): 0.00486 ± 0.00032 | peptide microarray binding signal ([1]; peptide modifications: H2BK23ac H2BK24ac H2BK27ac H2BK28ac, binder concentration: 500 nM): 0.0102 ± 0.00019 | peptide microarray binding signal ([2]; peptide modifications: H2BK23ac H2BK24ac H2BK27ac H2BK28ac, binder concentration: 10 nM): 0.00722 ± 0.00059 | peptide microarray binding signal ([2]; peptide modifications: H2BK23ac H2BK24ac H2BK27ac H2BK28ac, binder concentration: 100 nM): 0.0164 ± 0.00086 | peptide microarray binding signal [3, 7]: 0.00215 ± 0.00011 | peptide microarray binding signal [3, 8]: 0.00205 ± 0.00011 | peptide microarray binding signal [4, 7]: 0.00101 ± 6.9e-05 | peptide microarray binding signal [4, 8]: 0.00138 ± 1.4e-05

AVTKAQKKDGKKR [H2B 17-29 A V T Kac A Q Kac Kac D G K K R]
peptide microarray binding signal ([1]; peptide modifications: H2BK20ac H2BK23ac H2BK24ac, binder concentration: 50 nM): 0.00661 ± 0.00032 | peptide microarray binding signal ([1]; peptide modifications: H2BK20ac H2BK23ac H2BK24ac, binder concentration: 500 nM): 0.0168 ± 0.0019 | peptide microarray binding signal ([2]; peptide modifications: H2BK20ac H2BK23ac H2BK24ac, binder concentration: 10 nM): 0.0274 ± 0.0038 | peptide microarray binding signal ([2]; peptide modifications: H2BK20ac H2BK23ac H2BK24ac, binder concentration: 100 nM): 0.0204 ± 0.0078 | peptide microarray binding signal [3, 9]: 0.00636 ± 0.0011 | peptide microarray binding signal [3, 10]: 0.0024 ± 0.00011 | peptide microarray binding signal [4, 9]: 0.00204 ± 0.00015 | peptide microarray binding signal [4, 10]: 0.00208 ± 8.4e-05

AVTKAQKKDGKKR [H2B 17-29 A V T Kac A Q Kac Kac D G Kac Kac R]
peptide microarray binding signal ([1]; peptide modifications: H2BK20ac H2BK23ac H2BK24ac H2BK27ac H2BK28ac, binder concentration: 50 nM): 0.00442 ± 0.00034 | peptide microarray binding signal ([1]; peptide modifications: H2BK20ac H2BK23ac H2BK24ac H2BK27ac H2BK28ac, binder concentration: 500 nM): 0.01 ± 0.0008 | peptide microarray binding signal ([2]; peptide modifications: H2BK20ac H2BK23ac H2BK24ac H2BK27ac H2BK28ac, binder concentration: 10 nM): 0.00871 ± 0.00071 | peptide microarray binding signal ([2]; peptide modifications: H2BK20ac H2BK23ac H2BK24ac H2BK27ac H2BK28ac, binder concentration: 100 nM): 0.0154 ± 0.0025 | peptide microarray binding signal [3, 11]: 0.00208 ± 0.00036 | peptide microarray binding signal [3, 12]: 0.00257 ± 0.0004 | peptide microarray binding signal [4, 11]: 0.000936 ± 3.8e-05 | peptide microarray binding signal [4, 12]: 0.00236 ± 0.00011

AVTKAQKKDGKKR [H2B 17-29 A V T K A Q Kac Kac D G Kac K R]
peptide microarray binding signal ([1]; peptide modifications: H2BK23ac H2BK24ac H2BK27ac, binder concentration: 50 nM): 0.00329 ± 7.2e-05 | peptide microarray binding signal ([1]; peptide modifications: H2BK23ac H2BK24ac H2BK27ac, binder concentration: 500 nM): 0.00362 ± 0.00012 | peptide microarray binding signal ([2]; peptide modifications: H2BK23ac H2BK24ac H2BK27ac, binder concentration: 10 nM): 0.00406 ± 5.6e-05 | peptide microarray binding signal ([2]; peptide modifications: H2BK23ac H2BK24ac H2BK27ac, binder concentration: 100 nM): 0.004039 ± 3.4e-05 | peptide microarray binding signal [3, 13]: 0.00068 ± 1.9e-05 | peptide microarray binding signal [3, 14]: 0.0012 ± 5.2e-05 | peptide microarray binding signal [4, 13]: 0.000453 ± 1.3e-05 | peptide microarray binding signal [4, 14]: 0.000519 ± 5.6e-06

Reference: the supplement of paper PMC4022240
